Screens from PubChem BioAssay.
Beta cell apopt: blocks beta cell apoptosis; 300,000 tested, 0.8% active; protection from apoptosis, % (no concentration beside the values); INS-1E cytokine-induced death, ATP luminescence, 48 h; percent of positive-control rescue, neutral wells zero;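 active = Every replicate reaches about 75%, or at least half do and their mean reaches it too, limit read from the data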;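 note: 0% = cytokine-treated negative control wells and 100% = positive control rescue; higher means more ATP so stronger rescue from cytokine killing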
Jurkat NFkB inh: lowers PMA/ionomycin-induced NF-kB signal in Jurkat cells; PMA/ionomycin-induced NF-kB luciferase reporter, luminescence; inhibition, % at 4 µM; 330,000 tested, 0.53% active; AID 435003; in the data active = inhibition above about 50%
697 NFkB inh: inhibitors of the PMA/ionomycin-induced NF-kB reporter in 697 B cells; 697 B-cell NF-kB luciferase reporter, 16 h; inhibition, % at 4 µM; 330,000 tested, 0.33% active; AID 435022; in the data active = inhibition above about 35%
Gli-Sufu antag: blocks Gli-Sufu signaling in a luciferase reporter | Sufu-KO-LIGHT fibroblasts, Gli luciferase reporter luminescence | inhibition, % at 5 µM | 340,000 tested, 0.74% active | AID 588413;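 active = inhibition above about 55%, limit read from the data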;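 note: 0% = DMSO-treated cells and 100% = wells with medium but no cells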
Jurkat NFkB conf: lowers PMA/ionomycin-induced NF-kB signal in Jurkat cells. 2,700 tested, 27% active. inhibition, % at 4 µM. Jurkat NF-kB luciferase, 16 h. shares compounds with Jurkat NFkB inh;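 active = inhibition reaching about 45% at 4 µM in either replicate, limit read from the data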;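 note: plate controls were PMA/ionomycin stimulated DMSO wells for no effect and unstimulated DMSO wells for full effect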
* marks the source's active call; other numbers are inactive results; nt = not tested or not shown. The list is not random: actives were taken first. Their share in the collection is about 1.8%.

SMILES	Beta cell apopt	Jurkat NFkB inh	697 NFkB inh	Gli-Sufu antag	Jurkat NFkB conf
Oc1ccccc1/C=N/Nc1cccc2cccnc12	-14	-157	-180	-12	4
O=C(Nc1ccc2c(c1)OCO2)c1cccs1	9	-85	-90	-58	nt
Cc1ccc(S(=O)(=O)Nc2ccccc2-c2ccccc2)cc1	36	59*	-50	3	50*
COc1ccc2oc(=Nc3cc(F)ccc3F)c(C(N)=O)cc2c1	-10	65*	-64	-11	25
CCOCCCN(C(=O)Cn1nnc(-c2ccc(C)o2)n1)C(C(=O)NC1CCCC1)c1ccc(C)o1 (configuration not stated)	nt	10	2	28	nt
CC(C)(C)NC(=O)CN(C(=O)C1CSC(=O)C1)c1ccccc1F (configuration not stated)	-7	6	12	1	nt
CC(=O)c1ccc(N2CCN(C(=O)COc3ccccc3F)CC2)c(F)c1	-4	1	-19	0	nt
Nc1nc2n[nH]nc2c(=O)[nH]1	-8	64*	-52	43	74*
c1ccc2c(c1)oc1c(Nc3ccc4c(c3)OCCO4)ncnc12	5	-166	-196	-101	-133
CN1CCN(c2ccc(NC(=O)c3sc4ccccc4c3Cl)cc2)CC1	20	-179	-176	0	-60
O=[N+]([O-])c1cc(Cl)cc(/C=N\Nc2ccccn2)c1O	109*	-12	-8	57*	nt
Cc1ccc(NC(=O)CN2C(=O)NC3(CCCCC3)C2=O)cc1S(=O)(=O)N1CCOCC1	-22	-5	-28	3	nt
S=C(c1ccc(-c2ccc(Br)cc2)o1)N1CCCCC1	nt	-175	-181	-97	-115
COc1ccccc1/C=N/NS(=O)(=O)c1ccccc1	-1	91*	-20	3	9
O=C(NCCCn1ccnc1)c1ccc(N2CCCCCC2)c([N+](=O)[O-])c1	95*	-13	3	20	nt
Cc1ccc(C)c(NC(=O)CN(C)C(=O)CSCc2c(C)noc2C)c1	9	5	-10	-4	nt
CCNC(=O)O/N=C(\C)c1sc(-c2ccc(Cl)cc2)nc1C	9	-171	-143	-69	-100
CCn1c(C)c(C(C)=O)c(N2CCN(c3ccc(F)cc3)CC2)nc1=S	-4	0	-19	19	nt
O=C(Nc1ccc(Cl)cc1C(=O)NCc1cccnc1)c1ccc(Cl)cc1Cl	5	51*	-23	2	11
Cn1nnc2cc(C(=O)Nc3ccc4ccccc4c3)ccc21	-4	-163	-166	-66	-67
Cc1nc2ccccc2c2oc(C(=O)Nc3ccc4c(c3)OCCO4)cc12	25	-8	1	-8	nt
CCOC(=O)C1=C(C)OC(N)=C(C#N)C1c1cc2cc(C)ccc2nc1N1CCCCC1 (configuration not stated)	-8	-14	-33	-10	nt
CC(C)=CCOc1ccc2c(C)c(CC(=O)N3C[C@H]4C[C@@H](C3)c3cccc(=O)n3C4)c(=O)oc2c1C	8	0	9	-18	nt
Cc1cc(C)n(-c2nc(NCCCN(C)C)c3c4c(sc3n2)CCCC4)n1	36	21	-24	3	nt
COc1cccc(CNC(=O)CCCn2ncn3c(cc4occc43)c2=O)c1	-4	4	-18	-2	nt
SMILES	Beta cell apopt	Jurkat NFkB inh	697 NFkB inh	Gli-Sufu antag	Jurkat NFkB conf
Cc1cc(N2CCN(C)CC2)ccc1NC(=O)c1c2c(nc3ccccc13)CCN(Cc1ccccc1)C2	99*	77*	10	49	11
O=C1C(=O)c2ccc(-c3ccccc3)cc2-c2ccccc21	98*	53*	21	-1	24
COc1ccc(C(=O)N/N=C/c2ccc(OC(=O)c3ccccc3)cc2)cc1	1	1	3	-17	nt
Cc1ccc(S(=O)(=O)NC2=C(N3CCN(c4ccccc4F)CC3)C(=O)c3ccccc3C2=O)cc1	4	-65	-73	2	nt
COc1ccc(C2CC(c3ccc4ccccc4c3)=NN2C(=O)COC(=O)C2CCC(=O)N2)cc1 (configuration not stated)	-10	-196	-169	-111	-133
O=C(COc1ccc(Br)cc1)N/N=C1\SCC(=O)N1c1ccc(F)cc1	-16	99*	-9	-6	15
NC(=O)CSc1nc(C2CC2)nc2sc3c(c12)CCCC3	-2	-189	-225	-94	-70
CC(C)N=c1cc2n(-c3ccc(Cl)cc3)c3ccccc3nc-2cc1Nc1ccc(Cl)cc1	114*	73*	-24	16	10
C=CCn1cc(/C=C/c2cc[n+](C)cc2)c2ccccc21	80*	21	5	66*	nt
O=C(Nc1ccc2c(c1)OCO2)c1ccc(Br)s1	13	-178	-77	-80	-85
Cc1ccc(NC(=O)CSc2nnc(CNC(=O)C34CC5CC(CC(C5)C3)C4)n2-c2ccc(F)cc2)cc1	6	20	6	10	nt
COc1ccc(/C=C/C(=O)NC(=S)Nc2ccc(S(=O)(=O)N=C(N)N)cc2)cc1OC	-8	-17	8	3	nt
COc1ccc(C(=O)/C=C/Nc2cccc(O)c2)cc1	-5	-179	-60	-67	-69
COc1ccc(NC(=O)N2CCn3c2nc2ccccc23)cc1	-3	0	-5	8	nt
CC(=O)c1c(C)[nH]c(C(=O)CSc2ncnc3sc(-c4ccccc4)cc23)c1C	nt	52*	-32	39	14
CCc1ccc(CCC(=O)Nc2ncc(Cc3ccccc3Cl)s2)o1	10	66*	-58	20	2
Cc1ccc2c(c1)sc1nc(=O)n(-c3ccccc3)c(=O)n12	-1	-183	-169	-91	-114
CCN1/C(=C/c2ccc3ccccc3[n+]2CC)C=Cc2ccccc21	108*	97*	-1	92*	71*
COc1ccccc1-c1nnc2n1N=C(c1ccc(O)c(O)c1)CS2	30	81*	16	50	55*
Nc1ccc2c(c1)C(=O)C(=O)c1ccccc1-2	107*	84*	5	19	24
CC(=O)c1sc(NC(=O)c2ccc(C(C)(C)C)cc2)nc1C	1	-172	-231	-91	-86
C=CCNC(=O)c1ccc2c3n(nc2c1)-c1ccccc1CO3	39	-154	-167	-137	-71
Cn1c(=O)c2c(SCC(=O)Nc3ccccc3F)nc(C3CC3)nc2n(C)c1=O	-2	1	-21	14	nt
C=C(C)COc1ccc(-c2n[nH]c(C)c2-c2ccc(Br)cc2)c(O)c1	-2	50*	-19	-4	26
O=C(O)CCc1nn2c3ccccc3n(CCN3CCCCC3)c2nc1=O	nt	6	-13	-1	nt
CC(C)(C)c1cc(NCCCn2ccnc2)n2ncc(-c3ccc(Cl)cc3)c2n1	9	-58	-35	-60	nt
CN(C)c1ccc2c(c1)OC(N)=C(C#N)C2c1cccc(F)c1 (configuration not stated)	32	77*	-101	52	55*
O=C(COc1ccc2ccccc2c1Br)Nc1cccnc1	-4	-50	-52	-22	nt
